# Assay results: PubChem BioAssay (Tox21)
# Values without a mark were called inactive. Records with an inconclusive call do not appear. A call without a number means that no potency is given here. Activity calls are given as the source filed them. Unless noted, calls follow the shape of the dose curve; as a rule, active = well fitted curve in the direction sought with a large enough effect in the repeat runs; inconclusive = weak or mixed curves; inactive = no such curve, though single readings can be large; an effect the other way counts as inactive or inconclusive.
# Columns and labels:
# [1] = qHTS assay to identify small molecule agonists of the estrogen receptor alpha (ER-alpha) signaling pathway in the presence of an antagonist - cell viability counter screen (AID 1259386);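 also: cells exposed to compounds for 22 h at 37 °C before the viability read; nearly all actives have a fitted effect of over 30% in size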; also: potency is read from the fitted curve at half-maximal effect; as to activity change, negative = cytotoxicity: series mostly up to about 92 µM
# Method in brief: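 Cells are starved of estrogens for 5 days in charcoal-stripped serum, seeded for 24hr and co-treated with ICI-182,780 (10.0nM final) and test compounds. After 22hr at 37C, viability is read as CellTiter-Fluor fluorescence.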
# [2] = biological target: Progesterone receptor (Homo sapiens) (UniProt P06401); assay: qHTS assay to identify small molecule agonists of the progesterone receptor (PR) signaling pathway (AID 1346784; calls by dose curve; also: nearly all actives have a fitted effect of over 30% in size)
# Sequence of Progesterone receptor (Homo sapiens) (P06401 whole entry, looked up): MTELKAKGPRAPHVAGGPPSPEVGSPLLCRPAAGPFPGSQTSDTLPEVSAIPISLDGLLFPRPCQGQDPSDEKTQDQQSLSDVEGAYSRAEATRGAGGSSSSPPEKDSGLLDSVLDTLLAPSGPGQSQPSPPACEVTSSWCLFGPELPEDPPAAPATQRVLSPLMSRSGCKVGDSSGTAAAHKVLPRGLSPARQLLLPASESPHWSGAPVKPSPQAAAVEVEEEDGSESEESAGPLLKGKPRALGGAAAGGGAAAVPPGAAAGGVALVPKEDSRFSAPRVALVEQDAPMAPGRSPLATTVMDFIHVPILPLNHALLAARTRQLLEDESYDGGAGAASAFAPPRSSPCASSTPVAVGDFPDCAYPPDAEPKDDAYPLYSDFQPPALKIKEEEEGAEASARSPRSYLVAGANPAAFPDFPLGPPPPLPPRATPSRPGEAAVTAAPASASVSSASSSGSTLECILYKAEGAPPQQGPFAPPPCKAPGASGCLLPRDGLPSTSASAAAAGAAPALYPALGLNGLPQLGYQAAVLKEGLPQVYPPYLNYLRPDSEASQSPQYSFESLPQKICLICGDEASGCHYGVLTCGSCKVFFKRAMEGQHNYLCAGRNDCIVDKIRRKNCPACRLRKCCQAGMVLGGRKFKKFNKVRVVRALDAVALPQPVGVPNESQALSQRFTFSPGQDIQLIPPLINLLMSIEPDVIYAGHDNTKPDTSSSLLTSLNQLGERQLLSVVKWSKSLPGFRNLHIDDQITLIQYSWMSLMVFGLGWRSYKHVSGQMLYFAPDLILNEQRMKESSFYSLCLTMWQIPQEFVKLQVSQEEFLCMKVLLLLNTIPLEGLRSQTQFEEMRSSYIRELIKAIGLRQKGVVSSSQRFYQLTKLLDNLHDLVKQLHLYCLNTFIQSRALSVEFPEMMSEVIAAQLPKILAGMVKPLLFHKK
# Method in brief: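 PR-UAS-bla HEK 293T cells (beta-lactamase reporter under UAS) in 2% charcoal-stripped FBS, dosed with 23 nL compound after 6 hr, incubated 16hr at 37C. LiveBLAzer B/G FRET substrate added, fluorescence read after 2 hours.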
# [3] = biological target: Progesterone receptor (Homo sapiens) (UniProt P06401); assay: qHTS assay to identify small molecule antagonists of the progesterone receptor (PR) signaling pathway (AID 1346795; active = well fitted inhibition curve with a large enough effect in the signal ratio in the repeat runs, not every such curve was filed as active; the % refers to the signal ratio; also: potency is read from the fitted curve at half-maximal effect)
# Method in brief: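 PR-UAS-bla HEK293T cells with beta-lactamase reporter under UAS control, in 2% charcoal-stripped FBS, treated with compounds plus 1 nM promegestone (R5020, final) for 16 hr at 37C. Read-out: FRET beta-lactamase substrate fluorescence after 2 hr at room temperature.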
# [4] = qHTS assay to identify small molecule antagonists of the progesterone receptor (PR) signaling pathway - cell viability counter screen (AID 1346798); also: series mostly up to about 92 µM; nearly all actives have a fitted effect of over 50% in size
# Method in brief: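 PR-UAS-bla HEK293T cells, 3,000/well in 2% charcoal-stripped FBS medium, dosed with compounds plus R5020 agonist and incubated 16 h at 37C. Viability then measured in the same wells by CellTiter-Glo luminescence after 30 min at RT.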
# [5] = qHTS assay to identify small molecule agonists of the progesterone receptor (PR) signaling pathway - cell viability counter screen (AID 1346799; calls by dose curve; also: nearly all actives have a fitted effect of over 45% in size)
# Method in brief: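 Counter screen in the PR-UAS-bla HEK293T wells (2% charcoal-stripped FBS, 16 h compound exposure at 37 C) after the bla read. CellTiter-Glo added, 30 min at room temperature, luminescence read as cell viability.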
# [6] = qHTS assay to identify small molecule antagonists of the TGF-beta/Smad signaling pathway - cell viability counter screen (AID 1346824); also: nearly all actives have a fitted effect of over 50% in size
# Method in brief: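 SBE-bla HEK 293T cells, incubated overnight, then compound plus 0.25 ng/mL TGF-beta1 (stock added) for 5 hr at 37 C. Viability was read in the same wells by CellTiter-Glo luminescence after 30 min at room temperature.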
# [7] = qHTS assay to identify small molecule agonists of the TGF-beta/Smad signaling pathway - cell viability counter screen (AID 1346829); also: top concentration of the series differs between compounds; nearly all actives have a fitted effect of over 45% in size
# Method in brief: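 After overnight seating at 37 C and 5% CO2, reporter cells got compounds for 5 hr and FRET substrate for 2 hr; cell viability then came from CellTiter-Glo luminescence.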
# [8] = qHTS assay to identify small molecule agonists of the TGF-beta/Smad signaling pathway (AID 1346859; active = well fitted activation curve with a large enough effect in the signal ratio in the repeat runs, not every such curve was filed as active; the % refers to the signal ratio; also: series mostly up to about 77 µM)
# Method in brief: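 SBE-bla HEK293T cells plated overnight, then compound exposure for 5 h at 37 C. Beta-lactamase reporter read with LiveBLAzer B/G FRET substrate after 2 h at room temperature, fluorescence at 405 nm excitation, 460/530 nm emission.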
# [9] = biological target: Thyrotropin-releasing hormone receptor (Homo sapiens) (UniProt P34981); assay: qHTS assay to identify small molecule antagonists of the thyrotropin-releasing hormone receptor (TRHR) signaling pathway (AID 1346877; active = well fitted inhibition curve with a large enough effect in the repeat runs, not every such curve was filed as active; also: series mostly up to about 51 µM)
# Sequence of Thyrotropin-releasing hormone receptor (Homo sapiens) (P34981 whole entry, looked up): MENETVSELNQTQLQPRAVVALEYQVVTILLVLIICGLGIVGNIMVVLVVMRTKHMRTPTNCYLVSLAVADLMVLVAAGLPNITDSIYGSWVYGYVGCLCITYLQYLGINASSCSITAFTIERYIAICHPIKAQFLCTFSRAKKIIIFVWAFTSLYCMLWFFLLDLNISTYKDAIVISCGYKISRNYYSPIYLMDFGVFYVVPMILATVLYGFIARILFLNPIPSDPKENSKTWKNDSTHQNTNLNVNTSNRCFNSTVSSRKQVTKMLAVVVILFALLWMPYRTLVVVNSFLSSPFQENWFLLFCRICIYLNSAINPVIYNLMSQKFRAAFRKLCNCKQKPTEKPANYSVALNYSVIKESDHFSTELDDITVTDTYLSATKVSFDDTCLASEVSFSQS
# Method in brief: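 Cells (TRHR-HEK293) are plated and kept 18 h at 37 °C/5% CO2. A calcium-sensitive dye is added for 2 h, compound follows for 5 min at room temperature, and TRH is then given at 1 nM final.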
# [10] = biological target: Thyrotropin-releasing hormone receptor (Homo sapiens) (UniProt P34981); assay: qHTS assay to identify small molecule agonists of the thyrotropin-releasing hormone receptor (TRHR) signaling pathway (AID 1346891; calls by dose curve; also: series mostly up to about 58 µM)
# Method in brief: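 HEK293 cells expressing TRHR plated 18 h at 37 C/5% CO2, calcium dye-loaded 2 h at 37 C, then compound added (agonist mode); kinetic calcium fluorescence read 3 min at 1 s intervals; 15 concentrations in triplicate.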
compound,measurement,setting,value
CC(=O)[O-].CC(=O)[O-].CC(=O)[O-].[Sb+3],"activity change, negative = cytotoxicity",[1],-1.24% [at 3.27 µM]
same,activation,[2],3.93% [at 3.27 µM]
same,"activity change, negative = inhibition",[3],-5.92% [at 3.27 µM]
same,"activity change, negative = cytotoxicity",[4],10.2% [at 3.27 µM]
same,"activity change, negative = cytotoxicity",[5],7.1% [at 3.27 µM]
same,"viability change, negative = cytotoxic",[6],-1.18% [at 2.72 µM]
same,"activity change, negative = cytotoxicity",[7],2.52% [at 2.72 µM]
same,activation,[8],-3.71% [at 2.72 µM]
CCCCON=O,Potency,[1],inactive
same,Potency,[2],inactive
same,Potency,[3],inactive
same,Potency,[4],inactive
same,Potency,[6],inactive
same,Potency,[7],inactive
same,outcome,[8],inactive
same,Potency,[9],inactive
same,Potency,[10],inactive
CSC(C)(C)/C=N/O,Potency,[1],inactive
same,Potency,[2],inactive
same,Potency,[3],inactive
same,Potency,[4],inactive
same,Potency,[5],inactive
same,Potency,[6],inactive
same,Potency,[7],inactive
same,outcome,[8],inactive
same,Potency,[9],inactive
same,Potency,[10],inactive
CC(C)N(C(=O)SC/C(Cl)=C/Cl)C(C)C,Potency,[1],inactive
same,Potency,[2],inactive
same,Potency,[3],inactive
same,Potency,[4],inactive
same,Potency,[5],inactive
same,Potency,[6],inactive
same,Potency,[7],inactive
same,outcome,[8],inactive
CC(=O)[O-].CC(=O)[O-].O.O.O.[Pb+2],Potency,[1],inactive
same,Potency,[2],inactive
same,Potency,[3],inactive
same,Potency,[4],inactive
same,Potency,[5],inactive
same,Potency,[6],inactive
same,Potency,[7],inactive
same,outcome,[8],inactive
CC(C)C(Br)C(=O)NC(N)=O (stereo unspecified),Potency,[1],inactive
same,Potency,[2],inactive
same,Potency,[3],inactive
same,Potency,[4],inactive
same,Potency,[6],inactive
same,Potency,[7],inactive
same,outcome,[8],inactive
same,Potency,[9],inactive
same,Potency,[10],inactive
ClC(Cl)C(Cl)(Cl)Cl,Potency,[1],inactive
same,Potency,[2],inactive
same,Potency,[3],inactive
same,Potency,[4],inactive
same,Potency,[5],inactive
same,Potency,[6],inactive
same,Potency,[7],inactive
same,outcome,[8],inactive
same,Potency,[9],inactive
same,Potency,[10],inactive
CN1[C@@H]2CC[C@H]1CC(O)C2 (stereo partly specified),Potency,[1],inactive
same,Potency,[2],inactive
same,Potency,[3],inactive
same,Potency,[4],inactive
same,Potency,[5],inactive
same,Potency,[6],inactive
same,Potency,[7],inactive
same,outcome,[8],inactive
same,Potency,[9],inactive
same,Potency,[10],inactive
Cc1cc2c3c(c1)C(c1ccccc1)=N[C@@H](NC(=O)c1ccncc1)C(=O)N3CC2,Potency,[1],inactive
same,Potency,[2],inactive
same,Potency,[3],inactive
same,Potency,[4],inactive
same,Potency,[5],inactive
same,Potency,[6],inactive
same,Potency,[7],inactive
same,outcome,[8],inactive
same,Potency,[9],inactive
same,Potency,[10],inactive
CN=C=O,Potency,[1],inactive
same,Potency,[2],inactive
same,Potency,[3],inactive
same,Potency,[4],inactive
same,Potency,[6],inactive
same,Potency,[7],inactive
same,outcome,[8],inactive
NC(=O)C(Cl)Cl,Potency,[1],inactive
same,Potency,[2],inactive
same,Potency,[3],inactive
same,Potency,[4],inactive
same,Potency,[5],inactive
same,Potency,[6],inactive
same,Potency,[7],inactive
same,outcome,[8],inactive
same,Potency,[9],inactive
same,Potency,[10],inactive
O=c1c2ccccc2c(=O)c2c1cc(Cl)c1[nH]c3c([nH]c12)c(Cl)cc1c(=O)c2ccccc2c(=O)c13,Potency,[1],inactive
same,Potency,[2],inactive
same,Potency,[3],inactive
same,Potency,[4],inactive
same,Potency,[5],inactive
same,Potency,[6],inactive
same,Potency,[7],inactive
same,outcome,[8],inactive
same,Potency,[9],inactive
same,Potency,[10],inactive
CCCCN(CCCC)C(=S)[S-].CCCCN(CCCC)C(=S)[S-].[Ni+2],Potency,[1],inactive
same,Potency,[2],inactive
same,Potency,[3],inactive
same,Potency,[4],inactive
same,Potency,[6],inactive
same,Potency,[7],inactive
same,outcome,[8],inactive
ClC1=C(Cl)[C@]2(Cl)[C@H]3[C@H]([C@@H]4C=C[C@H]3C4)[C@@]1(Cl)C2(Cl)Cl,Potency,[1],inactive
same,Potency,[2],inactive
same,Potency,[3],21.7 µM (active)
same,Potency,[4],inactive
same,Potency,[5],inactive
same,Potency,[6],inactive
same,outcome,[8],inactive
same,Potency,[9],inactive
same,Potency,[10],inactive
Clc1c(Cl)c(Cl)c(Cl)c(Cl)c1Cl,"activity change, negative = cytotoxicity",[1],1.86% [at 8.39 µM]
same,activation,[2],-0.806% [at 8.39 µM]
same,"activity change, negative = inhibition",[3],-1.77% [at 8.39 µM]
same,"activity change, negative = cytotoxicity",[4],-0.673% [at 8.39 µM]
same,"viability change, negative = cytotoxic",[6],1.21% [at 6.97 µM]
same,activation,[8],-0.619% [at 6.97 µM]
same,"activity, negative = inhibition",[9],0.118% [at 4.65 µM]
same,activation,[10],-0.641% [at 5.23 µM]
CCN(CC)C(=O)N[C@@H]1C=C2c3cccc4[nH]cc(c34)C[C@@H]2N(C)C1,Potency,[1],inactive
same,Potency,[2],inactive
same,Potency,[3],inactive
same,Potency,[4],inactive
same,Potency,[6],inactive
same,outcome,[8],inactive
same,Potency,[9],inactive
same,Potency,[10],inactive
c1cc[n+]2c(c1)-c1cccc[n+]1CC2,Potency,[1],29.8 µM (active)
same,Potency,[2],inactive
same,Potency,[3],inactive
same,Potency,[5],inactive
same,Potency,[6],inactive
same,outcome,[8],inactive
same,Potency,[9],inactive
same,Potency,[10],inactive
COc1cnc(OC)n2nc(NS(=O)(=O)c3c(OCC(F)F)cccc3C(F)(F)F)nc12,Potency,[1],inactive
same,Potency,[2],inactive
same,Potency,[4],inactive
same,Potency,[5],inactive
same,Potency,[6],inactive
same,Potency,[7],inactive
same,outcome,[8],inactive
same,Potency,[9],inactive
same,Potency,[10],inactive
CC(C)NCC(O)c1ccccc1Cl (stereo unspecified),Potency,[1],inactive
same,Potency,[2],inactive
same,Potency,[3],inactive
same,Potency,[6],inactive
same,Potency,[7],inactive
same,outcome,[8],inactive
same,Potency,[9],inactive
same,Potency,[10],inactive
CC(Cc1ccc(O)cc1)NCC(O)c1cc(O)cc(O)c1 (stereo unspecified),Potency,[1],inactive
same,Potency,[2],inactive
same,Potency,[3],inactive
same,Potency,[5],inactive
same,Potency,[6],inactive
same,Potency,[7],inactive
same,outcome,[8],inactive
same,Potency,[9],inactive
same,Potency,[10],inactive
O=C(Cl)c1ccccc1F,Potency,[1],inactive
same,Potency,[2],inactive
same,Potency,[4],inactive
same,Potency,[5],inactive
same,Potency,[6],inactive
same,Potency,[7],inactive
same,outcome,[8],inactive
[O]=[Cr][O][Cr]=[O],Potency,[1],inactive
same,Potency,[2],inactive
same,Potency,[3],inactive
same,Potency,[5],inactive
same,Potency,[6],inactive
same,Potency,[7],inactive
same,outcome,[8],inactive
same,Potency,[9],inactive
same,Potency,[10],inactive
C=Cc1cccc(CCl)c1,Potency,[1],inactive
same,Potency,[2],inactive
same,Potency,[3],inactive
same,Potency,[5],inactive
same,Potency,[6],inactive
same,outcome,[8],inactive
same,Potency,[9],inactive
same,Potency,[10],inactive
CNC(=O)CSP(=O)(OC)OC,Potency,[1],inactive
same,Potency,[2],inactive
same,Potency,[3],inactive
same,Potency,[4],inactive
same,Potency,[6],inactive
same,outcome,[8],inactive
S=C=Nc1ccccc1,Potency,[1],inactive
same,Potency,[2],inactive
same,Potency,[3],inactive
same,Potency,[5],inactive
same,Potency,[6],inactive
same,outcome,[8],inactive
same,Potency,[9],inactive
same,Potency,[10],inactive
ClCBr,Potency,[1],inactive
same,Potency,[2],inactive
same,Potency,[3],inactive
same,Potency,[4],inactive
same,Potency,[6],inactive
same,outcome,[8],inactive
same,Potency,[9],inactive
same,Potency,[10],inactive
